# Source: PubChem
# Sampled rows, rich in hits. Any-hit rate of the full collection: about 2.4%.
# D2 PAM-1 = positive allosteric modulators of human D2 dopamine receptor; P14416; HEK293 T-REx D2, calcium flux, EC20 dopamine potentiation; potentiation, % at 10 µM; 0.34% of 340,000 active; AID 485347;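 active = potentiation over 3 SD above the plate norm, cut at about 30% in these data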; also: 0% is about no effect
# Target sequence (P14416 whole entry, looked up): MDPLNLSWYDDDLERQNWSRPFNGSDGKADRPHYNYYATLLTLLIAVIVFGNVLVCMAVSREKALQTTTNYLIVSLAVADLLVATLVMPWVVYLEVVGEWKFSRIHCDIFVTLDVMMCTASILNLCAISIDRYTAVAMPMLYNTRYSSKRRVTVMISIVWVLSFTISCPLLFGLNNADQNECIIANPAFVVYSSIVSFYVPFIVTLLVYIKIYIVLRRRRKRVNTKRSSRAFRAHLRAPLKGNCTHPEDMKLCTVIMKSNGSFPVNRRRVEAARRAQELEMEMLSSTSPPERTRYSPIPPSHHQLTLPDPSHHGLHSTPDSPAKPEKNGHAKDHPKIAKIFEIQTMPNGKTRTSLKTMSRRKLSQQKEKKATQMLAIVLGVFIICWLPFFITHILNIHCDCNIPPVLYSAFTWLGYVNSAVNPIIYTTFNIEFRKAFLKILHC
#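 Potentiation of an EC20 dopamine calcium response measured kinetically over 180 s, after a preceding 180 s compound-only read flagging agonists. Cells: inducible Hek293 Trex D2 line, 4000/well, cultured overnight at 30 C before dye loading.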
# D2 ag-1 = agonists of human D2 dopamine receptor (beta-arrestin). P14416. DiscoveRx PathHunter D2 beta-arrestin, luminescence, 90 min; 100% = 57 uM dopamine signal. activation, % (test concentration not listed). 0.084% of 360,000 active; in the data active = activation above about 40%; inconclusive = between about 15% and that limit
#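 DiscoveRx PathHunter D2 beta-arrestin cells (2,100/well) attached overnight, then compound-stimulated 90 min at 37 C in HBSS/10 mM HEPES/0.1% Tween-20 buffer; beta-galactosidase complementation read by luminescence after 1 h at ambient temperature. Dopamine 57 uM final (EC100) as control.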
# D2 PAM-2 = potentiates the human D2 dopamine receptor allosterically; DiscoveRx D2 beta-arrestin cells, luminescence, 90 min; 100% = 57 uM dopamine signal; 0.23% of 360,000 active; AID 624464; P14416; potentiation, % (no concentration beside the values); in the data active = potentiation above about 50%; inconclusive = mostly about 30% to 49%
#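 PathHunter D2 cells, attached overnight at 37 deg C, received compound in DMSO plus dopamine at EC20 (50 nM final) for 90 min at 37 deg C. Beta-arrestin recruitment was read as luminescence after 1 h with detection reagent at ambient temperature.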
# D2 ag-2 = agonists of human D2 dopamine receptor | 0.53% of 340,000 active | P14416 | activation, % at 2 µM | HEK293 T-REx D2 cells, calcium flux agonist mode;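 active = activation over 3 SD above normal in the single-dose calcium agonist read, cut at about 30% in these data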; also: 0% is about no effect
#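 Tetracycline-induced HEK293 T-REx cells with force-coupled D2 receptor, plated overnight at 30 C, loaded with no-wash calcium dye. After a 10 s baseline, compound was pin-added and calcium flux read kinetically for 180 s; calcium rises flagged agonists.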
# D2 antag = D2 dopamine receptor (human) antagonism. HEK293 TREx D2 cells, calcium flux, dopamine EC80. inhibition, % at 10 µM. 2% of 340,000 active. AID 485344; in the data active = inhibition above about 30%; inactive = below that, where a call was filed; also: 0% is about no effect
#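 Measurement of antagonist activity uses fluorescent calcium dye in inducible HEK293 T-REx D2 cells: 10 s baseline, compound addition with 180 s read, EC80 dopamine addition with a further 180 s read.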
# D3 arrestin ag = activates human D3 dopamine receptor beta-arrestin recruitment | shares compounds with D2 ag-2 | DiscoveRx D3 beta-arrestin cells, luminescence, 90 min | Potency, µM (series often up to 76.9 µM), inactives show at the highest dose activation, most hits filed as activators | 4% of 2,300 active;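 also: potency is read from the fitted curve at half-maximal effect; 100% = dopamine control response; nearly all actives have a fitted effect of over 70% in size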
# D2 ag-3 = D2 receptor agonism, beta-arrestin counterscreen; Potency, µM (top dose mostly 76.9 µM), for inactives: top-dose activation, most hits filed as activators; shares compounds with D2 ag-2; 5.9% of 2,300 active; DiscoveRx PathHunter D2 beta-arrestin, luminescence, 90 min; response scale: percent relative to full dopamine signal; AID 720507; also: potency is read from the fitted curve at half-maximal effect; % of control where 0% means no effect; nearly all actives have a fitted effect of over 70% in size
# * = called active by the depositor; ? = inconclusive; / = no result given. Unless noted, calls follow the shape of the dose curve; as a rule, active = well fitted activation curve with a large enough effect; inconclusive = small, poorly fitted or top-dose-only effect; inactive = flat fitted curve, though single readings scatter.
SMILES,D2 PAM-1,D2 ag-1,D2 PAM-2,D2 ag-2,D2 antag,D3 arrestin ag,D2 ag-3
CN(CCOc1ccc(Cl)cc1)Cc1cccc(S(=O)(=O)N(C)C)c1,-37.1,12.8,-7.8,70.1*,48.3*,7.08µM*,?
O=S(=O)(NCCN1CCCC1)c1cccc2cccnc12,0.5,-2.4,-5.6,0.6,-9.8,/,/
O=C(NC(=S)Nc1ccc(Cl)c(C(=O)O)c1)c1cccc(COc2ccccc2)c1,-8.3,-2.2,-14.3,-0.6,-1.3,/,/
Nc1ccc(C(=O)c2cccs2)cc1[N+](=O)[O-],7.2,-1.6,-14.8,0.0,19.4,-3.8%,-5.4%
O=c1[nH]c(S)nc2sc3c(c12)CCCC3,6.3,-7.4,0.6,-0.5,-4.4,/,/
COc1ccccc1N1CCN(CC(O)COc2ccc3c(C)cc(=O)oc3c2)CC1 (stereo not given),-24.3,?,5.5,24.9,72.1*,0.8%,22.4%
CCOC(=O)C1CCN(CC(=O)Nc2c(C(=O)OC)[nH]c3cccc(Cl)c23)CC1,-9.1,1.0,-15.2,25.6,13.5,8.7%,4.7%
O=C(O)c1cc(=O)n(Cc2ccccc2)c(=O)[nH]1,12.2,-0.1,-8.4,0.8,8.5,/,/
CCNC(=O)C1(C)CCN(C(=O)c2cc(OC)c(OC)c(OC)c2)C1 (stereo not given),/,-1.6,-12.2,/,/,/,/
O=C(C1CCN(c2ncnc3c2nc2n3CCCCC2)CC1)N1CCN(c2ccccc2F)CC1,-12.2,6.2,-3.4,27.7,5.3,?,16.4%
CC(CCC(=O)O)C1CCC2C3CCC4C[C@H](O)CCC4(C)C3CC(=O)C12C (stereo not given in full),-20.1,-3.3,-6.0,51.8*,23.6,28.0%,10.1%
Cc1ccc(NC(=O)COc2ccccc2)c(NC(=O)c2ccccc2C)c1,/,-2.7,-6.3,/,/,/,/
CC(=O)Nc1cccc(NC(=O)Cn2cnc3c(oc4ccccc43)c2=O)c1,-18.7,/,/,5.5,/,/,/
CCOC(=O)c1sc2ccccc2c1S(=O)(=O)N1CCN(c2cccc(OC)c2)CC1,-1.2,/,/,-0.2,/,/,/
O=C(Nc1ccccc1)c1ccc(-c2ccccc2Cl)o1,-4.7,5.6,-15.0,-1.5,3.9,/,/
Cc1cc(=O)oc2cc(OCC(O)CN3CCN(c4ccccc4)CC3)ccc12 (stereo not given),-30.5,52.3*,29.7,89.9*,71.9*,-3.8%,?
Cc1ccc(C2CC(=O)N(Cc3ccccc3)c3c2c(C)nn3-c2nc(C)cc(C)n2)cc1 (stereo not given),11.6,/,/,/,/,/,/
O=C1CSC(c2cccnc2)N1Cc1cccnc1 (stereo not given),-1.4,-2.4,7.4,0.3,-17.3,/,/
Nc1nc2ccccc2n1/N=C/c1ccc([N+](=O)[O-])s1,21.6,-0.3,9.8,0.9,14.4,?,-2.4%
c1cnc(N2CCN(Cc3c[nH]c4ccccc34)CC2)nc1,-28.3,?,?,86.2*,83.4*,4.1%,?
CCOc1ccc2nc(N/C(N)=N/S(=O)(=O)c3ccc(C)cc3)nc(C)c2c1,/,-1.1,9.1,/,/,/,/
CCN1CCc2c(sc(NC(=O)c3ccc(C(=O)c4ccccc4)cc3)c2C(N)=O)C1,-18.5,-3.4,-9.0,74.3*,4.8,-8.1%,2.4%
Cc1cc2oc(=O)cc(CN3CCN(S(=O)(=O)c4ccc5c(c4)OCCO5)CC3)c2cc1C,9.6,-3.5,-4.4,-1.2,0.3,/,/
COc1cc(C=NCC2OCCc3ccccc32)cc(OC)c1 (stereo not given),-12.5,5.5,-6.7,41.7*,-4.0,11.7%,8.8%
CCOc1ccc(C(=O)C(CCC(CN(C)C)C(=O)c2ccc(OCC)cc2)CN(C)C)cc1 (stereo not given),16.3,-1.3,-10.6,2.5,37.0*,-16.6%,-3.3%
